Experimental data as given in PubChem BioAssay (NCI).
This is part of a sample that, as a whole, favours compounds with a hit. Of some 79,000 tested, about 15% had one in any assay. Unmarked numbers belong to inactive results. Calls of active or inactive are those of the source. No stated cut-off is given here; in the data, active means growth inhibition above about 70%; inactive means the rest.

Assay: NCI Yeast Anticancer Drug Screen. Data for the sgs1 strain (AID 173);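 further: 0% = growth of vehicle-only control cultures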
Settings: S. cerevisiae sgs1 mutant, hits give high values
Protocol: Growth inhibition of yeast strains with defined genetic alterations is measured as a screen for potential anti-cancer activity. Selected strains with alterations in DNA damage repair or cell cycle control were exposed to compounds and growth inhibition was measured relative to vehicle treated controls. The strain used in this assay is sgs1

SMILES | growth inhibition (at 1.2 µM) | growth inhibition (at 3.7 µM) | growth inhibition (at 11.0 µM) | growth inhibition (at 33.0 µM) | growth inhibition (at 100.0 µM)
CC1CCCN(CCc2ccccc2)CC1 (stereo not given) | 0% | 7% | 16% | 23% | 21%
CCNC(=O)OCC1C2=C(C(=O)C(C)=C(N)C2=O)N2CC3C(N3C)C12OC (stereo not given) | 4% | 16% | 29% | 59% | 81% (active)
NCCc1ccc(OCc2ccccc2)c(OCc2ccccc2)c1 | -8% | -5% | 51% | 95% (active) | 96% (active)
CC(=O)O/C(=C1\C[C@H]2[C@@H]3CC=C4C[C@@H](OC(C)=O)CC[C@]4(C)[C@H]3CC[C@]2(C)C1=O)C(F)(F)F | 2% | 3% | 4% | 3% | 2%
COC(=O)C1=C(C(=O)OC)SC2(S1)C(C(=O)OC)=C(C(=O)OC)Sc1c2ssc1=O | 43% | 58% | 87% (active) | 99% (active) | 93% (active)
CN(N=O)C(=O)NNC(=O)N(C)N=O | 11% | 26% | 52% | 81% (active) | 91% (active)
COc1ccc(/C=C(/C)[N+](=O)[O-])cc1 | 20% | 41% | 42% | 86% (active) | 98% (active)
S=C1NC2(CCCCC2)NC12CCCCC2 | -1% | -3% | 2% | 8% | 12%
